Reference: PubChem BioAssay (NCI)
Compounds without any hit were thinned out: in the full panel of roughly 83,000, 20% have a hit.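 Assay: single dose, 48 h. Readout: percent growth (0 = no net growth; negative = cell death). Active: <10.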 Values without a mark were called inactive. The source made the active and inactive calls.

How the values were obtained:
Test in all cases: NCI-60 one-dose screen, 48 h (100 = growth as untreated, 0 = no growth, -100 = all killed)
Settings in all cases: 10 µM unless noted
SK-MEL-2 melanoma = tested on: SK-MEL-2 melanoma
EKVX NSCLC = tested on: EKVX NSCLC
SN12C renal = tested on: SN12C renal
UO-31 renal = tested on: UO-31 renal
TK-10 renal = tested on: TK-10 renal
ACHN renal = tested on: ACHN renal
A498 renal = tested on: A498 renal
CCRF-CEM leukemia = tested on: CCRF-CEM leukemia
MOLT-4 leukemia = tested on: MOLT-4 leukemia
CAKI-1 renal = tested on: CAKI-1 renal

| SMILES | growth (SK-MEL-2 melanoma) | growth (EKVX NSCLC) | growth (SN12C renal) | growth (UO-31 renal) | growth (TK-10 renal) | growth (ACHN renal) | growth (A498 renal) | growth (CCRF-CEM leukemia) | growth (MOLT-4 leukemia) | growth (CAKI-1 renal) |
| --- | --- | --- | --- | --- | --- | --- | --- | --- | --- | --- |
| COc1ccc(-c2nc(SCCC(C)C)nc(N/N=C(/C)c3ccc(N)cc3)c2C#N)cc1 | 109% | 93.4% | 75.1% | 69.3% | 104% | 92.9% | 90.9% | 95.8% | 95.4% | – |
| N#C/C(=N\Nc1ccccc1)C(=O)Nc1cc(-c2ccccc2)nn1-c1ccccc1 | 22.6% | 28.3% | 3.41% (active) | 29.7% | 38.6% | 39% | 1.62% (active) | 26.6% | 33.3% | – |
| CNC(=O)c1cc(Oc2ccc3nc(NC(=O)Nc4ccc(F)cc4F)sc3c2)ccn1 | 74.7% | 89.8% | 69.2% | 91.4% | 93.5% | 60.6% | 10.9% | 89.7% | 82.4% | 88.4% |
| c1ccc2c(-c3cnn4cc(-c5ccc(N6CCNCC6)cc5)cnc34)ccnc2c1 | -59.2% (active) | -37.3% (active) | -75.5% (active) | -93.4% (active) | -74.8% (active) | -99.3% (active) | -87% (active) | -48.2% (active) | -28.7% (active) | – |
| COc1ccc2c(c1)C(c1c[nH]c3ccccc13)(c1c[nH]c3ccccc13)CCO2 | 43.6% | 35% | 50.6% | 26.1% | 59.7% | 45% | 82.9% | 36.7% | 8.7% (active) | – |
| COc1ccc(S(=O)(=O)Oc2ccc(-c3sc4cc(OS(=O)(=O)c5ccc(OC)cc5)ccc4c3C(=O)c3ccc(OCCN4CCCCC4)cc3)cc2)cc1 | 119% | 97% | 99.9% | 80.7% | 95% | 101% | 105% | 97.7% | 89.3% | – |
| COc1cc2cc(Oc3ccc(NC(=O)Nc4ccc(Cl)c(Cl)c4)cc3)c(C)nc2cc1OCCN1CCCCC1 | 124% | 99.8% | 101% | 88.2% | 133% | 106% | 86.8% | 9.57% (active) | 64.6% | 78% |
| COc1ccc(-c2cc(-c3ccc(Cl)cc3)c(C#N)c(=O)n2CCCCC(=O)NO)cc1 | 88% | 71.9% | 68.7% | -16.4% (active) | 70.4% | 34.6% | 95.4% | 63.9% | 80.6% | – |
| CCCCCCCCNc1ncnc2c1ncn2Cc1nnc2c3ccccc3c(Cl)nn12 | 16.7% | 57.3% | 29.7% | 23.6% | 43.8% | 28.5% | 69.8% | 24.2% | 12.3% | – |
| COC(=O)[C@H](C)NC(=O)c1ccc(NC(=O)c2[nH]c(C)c(Cl)c2Cl)c(OCCN)c1 | 121% | 103% | 97.5% | 98.2% | 112% | 99% | 88.9% | 97.8% | 91.2% | – |
| O=C(/C=C/c1ccc(Cl)cc1)c1ccc(Nc2ccnc3cc(Cl)ccc23)cc1 | 54% | 136% | 97.1% | 65% | 111% | 109% | 108% | 3.01% (active) | 43.4% | 76.3% |
| CCOC(=O)CCC(=O)P(=O)(O)O | 104% | 106% | 108% | 105% | 99.3% | 91.6% | 107% | 75.1% | 62.6% | – |
| CNC(=O)c1cc(Oc2ccc3nc(NC(=O)NC(C)C)sc3c2)ccn1 | 89.9% | 93.7% | 86.3% | 79.2% | 88.6% | 94% | 51.4% | 64.4% | 40.7% | 91.9% |
| COc1cc(/C=C2\CN(S(=O)(=O)c3ccc(C)cc3)C/C(=C\c3cc(CN4CCCC4)c(O)c(OC)c3)C2=O)cc(CN2CCCC2)c1O | 14.4% | 0.183% (active) | -56.1% (active) | 4.71% (active) | 24.7% | 1.63% (active) | 40.9% | -5.62% (active) | -8.53% (active) | – |
| CCOc1ccc(N2C(=O)CCSC2=S)cc1 | 102% | 95.5% | 101% | 85.5% | 96.3% | 101% | 102% | 108% | 104% | – |
| COc1ccc(-c2cc(-c3ccc(N(C)C)cc3)nc(NC(=O)c3cccnc3)n2)cc1 | 111% | 96.6% | 97.5% | 80.6% | 117% | 95.6% | 109% | 104% | – | – |
| CC1(C)C2=C(C(=O)N1Cc1ccccc1)C(c1ccco1)N(C(=O)C1CCC1)CCN2 (stereo not given) | 94.3% | 97.4% | 93.4% | 90.5% | 93.9% | 111% | 113% | 105% | 102% | 91.9% |
| CSc1nc(N)c2c(n1)NC(c1ccccc1)C1CCc3ccccc3C1=N2 (stereo not given) | 30.1% | 40.9% | 65.7% | 43% | 112% | 72.3% | 42.7% | 20% | 27.9% | 48.2% |
| COc1cccc(C(=O)Nc2cccc(NC(=O)c3ccccn3)c2)c1 | 108% | 94.1% | 98.8% | 79.5% | 96.6% | 100% | 93% | 103% | 88.6% | 99.1% |
| O=C(CNc1ncco1)Nc1ccc(S(=O)(=O)c2ccc(NC(=O)CNc3ncco3)cc2)cc1 | -6.97% (active) | 50.4% | 8.32% (active) | 41.1% | 54.4% | 30.5% | 100% | 0.572% (active) | 5.92% (active) | – |
| O=C(/C=C/c1ccc(Cl)cc1)c1ccc(-n2cc(CN3CCN(c4cc5c(cc4F)c(=O)c(C(=O)O)cn5C4CC4)CC3)nn2)cc1 | 99.1% | 96.6% | 58.2% | 65.1% | 92.4% | 89.9% | 60.5% | 74.6% | 81.7% | 75.5% |
| Cn1ccnc1C(=O)/C=C/c1ccc(C(=O)Nc2ccccc2F)cc1 | 76.2% | 32.4% | 8.08% (active) | 34.9% | 44.7% | 21.1% | 17.9% | 3.74% (active) | 12.1% | – |
| C/C=C(/C)C(=O)O[C@@H]1CC(C)(C)CC2C34OC(=O)[C@@]21CC[C@@]3(C)[C@]1(C)CCC2C(C)(C)C(=O)CC[C@]2(C)C1C[C@@H]4O (stereo not given in full) | 80.3% | 50.1% | 83.7% | 67.8% | 73.2% | 85.9% | 69.3% | 36.3% | – | – |
| COc1cc(C2CC(c3cccc(Nc4ccncc4)c3)=Nc3c(N)ncnc3N2)cc(OC)c1OC (stereo not given) | 92.6% | 87.2% | 93.9% | 98.5% | 110% | 95.1% | 87.4% | 73.2% | 85.6% | – |
| Cc1oc2ccc(O)c(CN3CCCCCC3)c2c1C(=O)Nc1ccc(C(F)(F)F)cc1 | 78.4% | 64.1% | 66.7% | 40.7% | 81.1% | 68.5% | 50.5% | 65.2% | 64.3% | 50.5% |
| C=C(c1ccc(OC)c(/C=C/C(=O)c2cc(OC)c(OC)c(OC)c2)c1)c1cc(OC)c(OC)c(OC)c1 | 3.16% (active) | 15% | -13.9% (active) | -85.6% (active) | 24.3% | -79.9% (active) | -23.5% (active) | 17.9% | 12% | – |
| CSc1nc(CC(C)C)c(C#N)c(=O)n1C | 85.8% | 64.3% | 29.1% | 38.9% | 34.2% | 55.6% | 47% | 49.2% | 46.1% | 56.8% |
| COc1ccc(-c2nc3cc(C(=O)NC4CCCCC4)ccc3n2C2CCCCC2)cc1 | 92.4% | 69.2% | 96.4% | 82.6% | 91.5% | 87% | 103% | 94.4% | 74.5% | – |
